For 39 sequences, PBM binding z-score results are on record in the supplement of paper PMC6555819.

The first assay has as its system LXRb homodimer (NR concentration 270 nM). The experiment in a line: PBM binding z-score (relative to random genomic background probes); higher = stronger binding; sequences stand for … in GC…GCGATTGACAGCGTAGAATGAAGG
The procedure, abridged:
(§1)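 Probes were double-stranded and carried 34-nt variable regions with direct-repeat seeds, single-nucleotide variants, half-site ablations and random human genomic background sequences, printed on custom Agilent 4×180K protein-binding microarrays. Arrays were incubated 1 h with ligand-free nuclear receptor dimers in PBS pH 7.4, 2% milk, 0.02% Triton X-100, 1 mM DTT, 0.2 mg/mL BSA and 0.4 mg/ml salmon testes DNA. Antibodies against each partner (one per run) detected binding, and scanned fluorescence was regression-normalized. Binding z-scores use the random background probes as reference.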
As to CCTACTGGGCCAACGTCATTGATCAGTCAAAGCA, the PBM binding z-score was -0.8.

For CCGACTCGGGCAGAAAGGTTACCATACCATCCGG, the PBM binding z-score is -0.536.

The sequence CCTTCTGGGCCACGAAAGGTCATTGATTCAGTGA returned a PBM binding z-score of 0.628.

For the sequence ACTAGCAGGCCGAGGGTCACTCAAGATTAGTCCG, the PBM binding z-score is -0.725.

Take CCTATTAGTTGACCATAAGGGCAACCGAAGCTCG: the PBM binding z-score came to 0.554.

For the sequence ACTATTAGTTGACTTACGGCAACCGATACGACGC, the PBM binding z-score came to 0.908.

In turn, CCGGCTAGGTCAATGGTCAGCTAAAGCAGCTCGC came in with a PBM binding z-score of -0.304.

In turn, TCTAGCAGGCCAGAGGGTCGCTCAAGAGGTACGG gave a PBM binding z-score of -1.97.

For the sequence ACTTCCGGGTCAACGAGGTTATAGCACGCGTATA, the PBM binding z-score came out at 1.38.

Consider CCGACTGAGGCATAAGGTTACCATAAGCCAGCCC, for which the PBM binding z-score is -1.08.

GGAACGAGGGCAAGTTGACAGCAGAGTTTGATGG: the PBM binding z-score is -0.45.

As for CCAGACTGGTGAGAAGGTAACTCAGCCTCGATTA, the PBM binding z-score is -0.739.

Take CGTCCAAGGTCAGAGAGGTCAGTGGATGCCGAGT: the PBM binding z-score was 0.285.

Take TCGGACAGGTGAAGGTAACTCAGGTACGCAGTCG: the PBM binding z-score is -0.839.

Turning to GCTATTAGTTGAAAGGGCAACCGAATGATTCTCG, the PBM binding z-score was determined as 0.134.

The sequence ACAGACAGGTGATGAAGGTGACTCAGGCTATCAT came in with a PBM binding z-score of -0.348.

With ACTATTAGTTGAGACGATGGCAACCGATAGGTTG, the PBM binding z-score is 0.0838.

ACACCAAGGTGATCGTGAGGTCGTTGATACTAAC had a PBM binding z-score of -0.254.

For TGAATGAGGTTATAAAATCAGGGAACGTTGCAAA, the PBM binding z-score was 0.05.

In turn, TATACAGGGTCAAAAGCCAGAGTACGAATGTCGA displayed a PBM binding z-score of 2.65.

In turn, ACTTACGGGTCACCGAGGTTATAGCACGCGTATA displayed a PBM binding z-score of 0.402.

Sequence TCTGGTAGGTCAGTTGGTCAGCTAACGAGCTGCC registered a PBM binding z-score of 0.418.

AATACAGCGTCATCGTAGGCCAGAGTACGCACAG came in with a PBM binding z-score of -0.269.

On to CGTCAAAGTTCAACTCAGGTAACGTAAAGCACGC, for which the PBM binding z-score was found to be 1.99.

ATATGTAGGTTAAGGGTGATTCAGGTTGGTTCGC: the PBM binding z-score amounted to 0.807.

Regarding CCAGACAGGTGAAAGATAACTCAGTCTGGTACGC, the PBM binding z-score is -0.465.

Take TCTAGTTGATCAAAGGTCACACACTCGAAATGCG: the PBM binding z-score came to 1.9.

Take TCTCGGAGGACAGGAAGGTCAGAGCTTTCCAGAG: the PBM binding z-score is -0.565.

For CTCTAAAGGTCGGTTGAGGTGAGTATACGGATAA, the PBM binding z-score worked out at 0.152.

Take CGTCCAAGGTCAGAGAGGTTAGTGAATGCCGAGT: the PBM binding z-score is -0.248.

For the sequence CCGACTGCGGCAAGGTTACCATAACGCACAGCCA, the PBM binding z-score was -0.64.

As for CCTAGCAGGACAATCTGGGTCACTCAAGGCTTGA, the PBM binding z-score is -0.672.

As to AGGCAAAGTTCACTAGGTAACGTAAGATTCAGCT, the PBM binding z-score is 0.881.

Sequence CTCGAAAGGACGGTTGAGGTGAGTATACGGATAA had a PBM binding z-score of -0.832.

The sequence CGAACGAGGGCATGAGTCGATAGCAAATGCCGAT had a PBM binding z-score of -0.951.

With CCTACTTGGCCAAAAAGGTCATTGATGCCGATAA, the PBM binding z-score came out at 1.27.

CCTACTGGGCCATCAGGTCATTAATATCAACGTT displayed a PBM binding z-score of -0.00307.

On to TCTAGTTGGTCAGGGAGGTCACACACGACGGGTA, for which the PBM binding z-score came to 1.66.

GCTAGCAGGCCAATTGGGTCACTCAATGACGGGC: the PBM binding z-score is -1.32.

The next assay deals with PPARa:RXRa (NR concentration 270 nM, RXRa partner concentration 90 nM). The assay is described as above. The gist of the method:
as §1
For the sequence CCTACTGGGCCAACGTCATTGATCAGTCAAAGCA, the PBM binding z-score is 0.419.

CCGACTCGGGCAGAAAGGTTACCATACCATCCGG registered a PBM binding z-score of 1.97.

With CCTTCTGGGCCACGAAAGGTCATTGATTCAGTGA, the PBM binding z-score is 4.97.

In turn, ACTAGCAGGCCGAGGGTCACTCAAGATTAGTCCG came in with a PBM binding z-score of 2.71.

Sequence CCTATTAGTTGACCATAAGGGCAACCGAAGCTCG gave a PBM binding z-score of 0.977.

The sequence ACTATTAGTTGACTTACGGCAACCGATACGACGC yielded a PBM binding z-score of -0.179.

As for CCGGCTAGGTCAATGGTCAGCTAAAGCAGCTCGC, the PBM binding z-score is 2.91.

Sequence TCTAGCAGGCCAGAGGGTCGCTCAAGAGGTACGG yielded a PBM binding z-score of 0.269.

ACTTCCGGGTCAACGAGGTTATAGCACGCGTATA displayed a PBM binding z-score of 5.23.

With CCGACTGAGGCATAAGGTTACCATAAGCCAGCCC, the PBM binding z-score was found to be 1.18.

Consider GGAACGAGGGCAAGTTGACAGCAGAGTTTGATGG, for which the PBM binding z-score amounted to 1.69.

With CCAGACTGGTGAGAAGGTAACTCAGCCTCGATTA, the PBM binding z-score is -0.19.

Sequence CGTCCAAGGTCAGAGAGGTCAGTGGATGCCGAGT showed a PBM binding z-score of 4.94.

TCGGACAGGTGAAGGTAACTCAGGTACGCAGTCG had a PBM binding z-score of 0.988.

In the case of GCTATTAGTTGAAAGGGCAACCGAATGATTCTCG, the PBM binding z-score turned out to be 2.33.

In turn, ACAGACAGGTGATGAAGGTGACTCAGGCTATCAT showed a PBM binding z-score of 0.764.

In the case of ACTATTAGTTGAGACGATGGCAACCGATAGGTTG, the PBM binding z-score was -0.263.

The sequence ACACCAAGGTGATCGTGAGGTCGTTGATACTAAC returned a PBM binding z-score of 1.62.

Consider TGAATGAGGTTATAAAATCAGGGAACGTTGCAAA, for which the PBM binding z-score turned out to be 2.15.

Take TATACAGGGTCAAAAGCCAGAGTACGAATGTCGA: the PBM binding z-score amounted to 5.48.

ACTTACGGGTCACCGAGGTTATAGCACGCGTATA displayed a PBM binding z-score of 6.19.

Sequence TCTGGTAGGTCAGTTGGTCAGCTAACGAGCTGCC registered a PBM binding z-score of 2.17.

For AATACAGCGTCATCGTAGGCCAGAGTACGCACAG, the PBM binding z-score is -0.355.

In turn, CGTCAAAGTTCAACTCAGGTAACGTAAAGCACGC yielded a PBM binding z-score of 5.08.

Take ATATGTAGGTTAAGGGTGATTCAGGTTGGTTCGC: the PBM binding z-score was found to be 4.98.

Consider CCAGACAGGTGAAAGATAACTCAGTCTGGTACGC, for which the PBM binding z-score amounted to 0.902.

The sequence TCTAGTTGATCAAAGGTCACACACTCGAAATGCG displayed a PBM binding z-score of 5.8.

For TCTCGGAGGACAGGAAGGTCAGAGCTTTCCAGAG, the PBM binding z-score was found to be 1.87.

In turn, CTCTAAAGGTCGGTTGAGGTGAGTATACGGATAA came in with a PBM binding z-score of 2.87.

Sequence CGTCCAAGGTCAGAGAGGTTAGTGAATGCCGAGT came in with a PBM binding z-score of 4.18.

For CCGACTGCGGCAAGGTTACCATAACGCACAGCCA, the PBM binding z-score was 1.02.

For CCTAGCAGGACAATCTGGGTCACTCAAGGCTTGA, the PBM binding z-score stood at 3.31.

On to AGGCAAAGTTCACTAGGTAACGTAAGATTCAGCT, for which the PBM binding z-score stood at 4.61.

The sequence CTCGAAAGGACGGTTGAGGTGAGTATACGGATAA returned a PBM binding z-score of 0.0414.

Sequence CGAACGAGGGCATGAGTCGATAGCAAATGCCGAT registered a PBM binding z-score of 1.48.

CCTACTTGGCCAAAAAGGTCATTGATGCCGATAA yielded a PBM binding z-score of 4.7.

Sequence CCTACTGGGCCATCAGGTCATTAATATCAACGTT displayed a PBM binding z-score of 2.46.

Consider TCTAGTTGGTCAGGGAGGTCACACACGACGGGTA, for which the PBM binding z-score stood at 3.72.

The sequence GCTAGCAGGCCAATTGGGTCACTCAATGACGGGC registered a PBM binding z-score of 1.83.
